Data taken from PubChem BioAssay AID623911 (Vanderbilt High Throughput Screening Facility, 2012).
In all, about 2,100 compounds went through this assay and about 770 (37%) were called active.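 How the source made its calls: active means by-eye trace score of 1 for enhancers or -1 for inhibitors, so actives lie on both sides (some results past the limit were not filed as active); inactive means score 0, or 3 fluorescent, or 4 baseline rise.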 The list shows a part of the results.

Each compound was assayed against G protein-activated inward rectifier potassium channel 2 (Homo sapiens) + G protein-activated inward rectifier potassium channel 1 (Homo sapiens) (UniProt P48051+P48549) (assay: GIRK1/2 thallium flux modulators, retest, confirmation, cell-based, HEK293 rmGlu8/hGIRK1/2, FluoZin-2 (AID 623911)). Details: HEK293 rmGlu8/hGIRK1/2, thallium flux FluoZin-2; actives lie on both sides.
Sequence of G protein-activated inward rectifier potassium channel 2 (Homo sapiens) + G protein-activated inward rectifier potassium channel 1 (Homo sapiens) (P48051 whole entry, looked up): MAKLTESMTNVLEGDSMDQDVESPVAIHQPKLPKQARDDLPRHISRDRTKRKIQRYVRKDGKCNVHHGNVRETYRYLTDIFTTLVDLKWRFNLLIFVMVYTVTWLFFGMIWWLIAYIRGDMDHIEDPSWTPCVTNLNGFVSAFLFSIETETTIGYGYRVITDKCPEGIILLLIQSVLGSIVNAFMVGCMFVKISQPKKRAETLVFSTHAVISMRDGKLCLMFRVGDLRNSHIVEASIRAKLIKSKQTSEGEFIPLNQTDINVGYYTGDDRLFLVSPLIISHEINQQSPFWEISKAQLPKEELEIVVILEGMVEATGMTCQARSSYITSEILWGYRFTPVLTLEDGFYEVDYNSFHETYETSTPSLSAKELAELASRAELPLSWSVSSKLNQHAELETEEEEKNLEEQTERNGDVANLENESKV
Sequence of G protein-activated inward rectifier potassium channel 2 (Homo sapiens) + G protein-activated inward rectifier potassium channel 1 (Homo sapiens) (P48549 whole entry, looked up): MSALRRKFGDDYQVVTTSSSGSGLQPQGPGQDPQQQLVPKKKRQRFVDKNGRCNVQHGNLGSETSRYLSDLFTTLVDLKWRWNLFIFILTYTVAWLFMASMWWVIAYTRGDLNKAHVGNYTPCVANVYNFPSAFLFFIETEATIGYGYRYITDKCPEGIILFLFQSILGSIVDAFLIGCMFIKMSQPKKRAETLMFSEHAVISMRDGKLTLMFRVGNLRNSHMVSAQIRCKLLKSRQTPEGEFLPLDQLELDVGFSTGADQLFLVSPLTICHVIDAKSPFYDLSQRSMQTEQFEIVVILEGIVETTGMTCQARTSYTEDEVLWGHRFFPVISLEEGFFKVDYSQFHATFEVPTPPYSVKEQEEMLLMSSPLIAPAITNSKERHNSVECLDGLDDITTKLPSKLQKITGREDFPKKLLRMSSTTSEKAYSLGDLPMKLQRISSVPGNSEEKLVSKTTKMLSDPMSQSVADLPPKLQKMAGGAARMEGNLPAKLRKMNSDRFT
In the case of `CCCCn1c(C)c(C(=O)OCC)c2c(CN3CCOCC3)c(O)ccc21`, the manual score is reported as -1 (active). In the case of `CC/C(=C\C=C\[C@@H]1C=C[C@@H]2CCC[C@H]2[C@@H]1C(=O)c1ccc[nH]1)[C@@H]1O[C@@H]([C@@H](C)C(=O)O)CC[C@@H]1C`, the manual score is reported as 0 (inactive). For `O=C(Cc1ccccc1)N1CCN(C/C=C/c2ccccc2)CC1`, the manual score was 0 (inactive). For `CC(C)N1C(=O)/C(=C/C=C/c2ccco2)C(=O)N(Cc2ccco2)C1=O`, the manual score was 0 (inactive). In the case of `Nc1c(C(=O)OC2CCCCC2)c2nc3ccccc3nc2n1CC1CCCO1` (stereo not given), the manual score is reported as 0 (inactive). In the case of `S=C1CN=C(c2ccccc2Cl)c2cc(Cl)ccc2N1`, the manual score is reported as 1 (active). With `CNC(=O)OCCc1nccn1C` the manual score was 0 (inactive). `CCN(CC)CCNCC(=O)Nc1ccc(Cl)cc1C(=O)c1ccccc1` was tested, and the manual score was -1 (active). In the case of `COc1ccc(CC2C(=O)NC(=O)NC2=O)c(OC)c1`, the manual score is reported as 0 (inactive). `Fc1ccc(NC2=NCCS2)cc1Cl` was tested, and the manual score was 0 (inactive). For `CCN1/C(=C\C=C\C2=[N+](CC)c3ccccc3C2(C)C)C(C)(C)c2ccccc21`, the manual score was 3 (inactive). With `CC(C)CCn1c(=O)c(C(=O)Nc2ccccc2S(N)(=O)=O)c(O)c2ccccc21` the manual score was 0 (inactive). `Cc1ccccc1C1=NCC(=S)Nc2ccc(Cl)cc21` was tested, and the manual score was 0 (inactive). With `N=c1sc2c(n1Cc1ccccc1)CCCC2` the manual score was -1 (active). With `Cc1ccc2nc(N3CCC(C(=O)N4CCC5(CC4)OCCO5)CC3)sc2c1` the manual score was 0 (inactive). With `C/C(=N\Nc1ccccc1)c1c(O)n(C)c(=O)n(C)c1=O` the manual score was 0 (inactive). `CCN(c1ccc(C(O)(C(=O)OC)C(F)(F)F)cc1)S(=O)(=O)c1ccc(C)cc1` (stereo not given) was tested, and the manual score was -1 (active). In the case of `C=CCOC(=O)COc1cc(C)cc2oc(=O)c3c(c12)CCC3`, the manual score is reported as 0 (inactive). In the case of `Cc1ccc(OCC(=O)NCCN2CCN(C(=O)COc3ccc(C)cc3)CC2)cc1`, the manual score is reported as 0 (inactive). With `O=c1cc(C(F)(F)F)c2cc3c4c(c2o1)CCCN4CCC3` the manual score was 3 (inactive). In the case of `COc1cc(-n2c(=S)[nH]c3ccccc3c2=O)c(Cl)cc1Cl`, the manual score is reported as 1 (active). With `Cc1ccc(-c2nc(N(C)C3CCN(C)CC3)c3ccccc3n2)cc1` the manual score was 0 (inactive). For `Cc1nn(C)cc1/C=C1/CC2C3CC=C4CC(O)CCC4(C)C3CCC2(C)C1=O` (stereo not given), the manual score was -1 (active). With `O=C(c1ccccc1)c1cn(CC(=O)N2CCOCC2)c2ccccc12` the manual score was 0 (inactive). In the case of `Cn1cccc1CNCCc1ccccc1`, the manual score is reported as 0 (inactive). `S=C1CN=C(c2ccccc2)c2cc(Cl)ccc2N1` was tested, and the manual score was 0 (inactive). For `CN1/C(=C\C=C\C2=[N+](C)c3ccc4ccccc4c3C2(C)C)C(C)(C)c2ccccc21`, the manual score was 3 (inactive). `CCOC(=O)C1=C(NC(=S)NC(=O)c2ccccc2)c2ccccc2CC12CCCC2` was tested, and the manual score was 0 (inactive). With `CCOC(=O)C(O)(c1ccc(N(CC)S(=O)(=O)c2ccc(C)cc2)cc1)C(F)(F)F` (stereo not given) the manual score was -1 (active). `CC(=NCC1CCCO1)c1c(O)n(-c2ccc(C)cc2)c(=O)[nH]c1=O` (stereo not given) was tested, and the manual score was 0 (inactive). With `c1ccc2c(CNC3CCCCC3)c[nH]c2c1` the manual score was -1 (active). For `O=c1[nH]c(=S)n(CCC2=CCCCC2)c(O)c1C=NCCCn1ccnc1`, the manual score was 3 (inactive). For `O=C(c1cc2ccccn2n1)N1CCC2(CC1)OCCO2`, the manual score was 0 (inactive). In the case of `O=C(Nc1ccc(Cl)cc1)Nc1nccs1`, the manual score is reported as 1 (active). For `CC(C)Oc1cc(-n2c(=S)[nH]c3ccccc3c2=O)c(Cl)cc1Cl`, the manual score was 1 (active).
